Screening data (PubChem)
HCMV antiviral: qHTS Assay for inhibitors of the human cytomegalovirus (HCMV). AID 1259415, 2018. actives 4.5% (n = 410,000). HFF cells, HCMV-luciferase reporter, 72 h; active compounds read low. activity change, negative = inhibition, % at 57.5 µM; in the data active means activity change below about -60%; inconclusive means no clear call, values can overlap the other calls; inactive means above about -39%; further: on the % scale 0 is the no-effect control and ±100 the full control effect
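HFF cells seeded 16 h at 37C, treated with compounds, infected with luciferase-reporter HCMV at MOI 1 PFU/cell; luciferase read at 72 h post infection, normalized to buffer-only and Salinomycin controls.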
Shiga toxin inh: A qHTS for Small Molecule Inhibitors of Shiga Toxin; Vero cells, Shiga toxin protein synthesis inhibition reporter; inhibition, % at 38.7 µM; actives 9.2% (n = 290,000); in the data active means inhibition mostly above about 28%, no sharp cut-off; inactive means mostly below about 43%; further: 0% is about no effect
CHX counter: Cycloheximide Counterscreen for Small Molecule Inhibitors of Shiga Toxin | cell reporter, cycloheximide protein synthesis inhibition counterscreen | max response, % | actives 12% (n = 300,000); in the data active means max response mostly above about 13%, no sharp cut-off; inactive means mostly below about 14%; further: read at 38.3 µM for the half of the compounds with a filed dose; 0% is about no effect
Pf growth 48h: Primary qHTS for delayed death inhibitors of the malarial parasite plastid, 48 hour incubation | actives 5.9% (n = 310,000) | Potency, µM (titrated, usually from 28.7 µM), inactives show at the highest dose activity change, negative = inhibition, hits mostly inhibitors | P. falciparum luciferase growth in erythrocytes, 48 h | AID 504832, 2011; further: potency means the concentration at half of the fitted maximal effect; on the % scale 0 is the no-effect control and ±100 the full control effect
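Luminescence readout; reporter = integrated firefly luciferase in P. falciparum. RBC culture at 2% hematocrit, 0.1% parasitemia final, 37 C/5% CO2; decreased signal taken as growth inhibition.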
Pf growth 96h: Primary qHTS for delayed death inhibitors of the malarial parasite plastid, 96 hour incubation; Potency, µM (doses to about 28.7 µM), inactives show top-dose activity change, negative = inhibition, most hits filed as inhibitors; actives 6.9% (n = 320,000); P. falciparum luciferase reporter growth, 96 h; further: potency means the concentration at half of the fitted maximal effect; on the % scale 0 is the no-effect control and ±100 the full control effect
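Two-generation exposure (96 h) targets delayed-death phenotype. Reporter parasites carrying integrated firefly luciferase, in red cells at 2% hematocrit and 0.05% parasitemia final, kept at 37 C, 5% CO2; luminescence loss indicates inhibition.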
Starred values were filed as active, the others as inactive; ? = inconclusive; · = no result shown; + = active, no number; [ ] = another dose, or the depositor's remark. A selection: hits, their analogues and other compounds. The true share with any hit is near 20%. Unless noted, the call rests on the fitted dose curve; in most records, active means well fitted inhibition curve with a large enough effect; inconclusive means small, poorly fitted or top-dose-only effect, or another doubt; inactive means no such curve, though single readings can be large or run the other way.

SMILES	HCMV antiviral	Shiga toxin inh	CHX counter	Pf growth 48h	Pf growth 96h
CCc1cc(C(=O)Cc2nc3ccccc3[nH]2)c(O)cc1O	76	143*	40*	57%	-4%
CCC[C@H]1[C@@H](NC(=O)Nc2cccc(C(F)(F)F)c2)CC[C@@]23CCCN2C(=O)CCC[C@@H]13	-6	·	·	·	·
COc1ccc(-c2noc3ccccc23)cc1	4	·	·	·	·
CC(=O)c1ccc(N2C(=O)NC3(CCCCC3)C2=O)cc1	17	74*	14*	27%	107%
Cc1ncc(CO)c(C=O)c1O	·	-9	-5	-2%	-15%
COc1cccc(OC(=O)CSc2nnc(-c3ccccc3OC)o2)c1	13	·	·	·	·
CC(C)(C)C1CCc2onc(C(=O)Nc3sc4c(c3C(N)=O)CCCC4)c2C1 (stereo not given)	24	·	·	·	·
O=C(Nc1cc(Cl)ccc1N1CCCC1)C1=NN(c2ccccc2)C(=O)CC1	?	-5	1	-10%	9.3µM*
CCn1nnc2cc(C(=O)Nc3ccc(Br)cc3F)ccc21	15	·	·	·	·
CC(C)N(CCO)C(=O)CCc1nnc(Cc2cccc(C(F)(F)F)c2)o1	32	52	19*	19%	?
COc1ccc(C(=O)N/C(=C/c2cccnc2)C(=O)N2CCCCCC2)cc1OC	10	9	2	15%	-1%
O=C(CCCc1ccccc1)NCCc1ccccc1	34	84*	45*	83%	43%
Cc1ccc(NC(=O)NCc2cccnc2)cc1Cl	65	39*	32*	18%	-4%
Cc1cc(N2CCCCCC2)nc2ccc(F)cc12	-39	·	·	·	·
Cc1cc(N2CCN(C)CC2)nc2ccc(NC(=O)CCC(=O)N3CCN(c4ccc([N+](=O)[O-])cc4)CC3)cc12	-64*	9	-2	5.2µM*	-21%
O=C(Cc1ccccc1)Nc1ccc(N2CCOCC2)cc1	74	46*	28*	27%	?
CC(C)C(=O)NN(C(=O)C(C)C)c1nc2ccccc2s1	39	16	-1	-2%	24%
O=C(CNC1CCCCC1)Nc1cccc(C(F)(F)F)c1	21	-11	-1	-23%	9.3µM*
Cc1ccc(C(=O)N2c3ccccc3N=C(c3ccccc3)C2C(=O)NC(C)C)cc1 (stereo not given)	-6	·	·	·	·
COc1ccc(OC)c(S(=O)(=O)N(C)CC(=O)N2CCN(c3cccc(Cl)c3)CC2)c1	-103*	-9	0	?	8%
Cc1ccc(C)c(N2CCN(C(=O)c3cc4c(=O)n(Cc5ccco5)ccc4nc3C)CC2)c1	-39	·	·	·	·
COCCNC(=S)NC12CC3CC(CC(C3)C1)C2	-5	20	-1	-4%	·
CC[C@H](C)[C@H](N)C1=N[C@H](C(=O)N[C@@H](CC(C)C)C(=O)N[C@@H](CCC(=O)O)C(=O)N[C@@H](C(=O)N[C@H]2CCCCNC(=O)[C@@H](CC(N)=O)NC(=O)[C@@H](CC(=O)O)NC(=O)[C@@H](Cc3cnc[nH]3)NC(=O)[C@@H](Cc3ccccc3)NC(=O)[C@@H]([C@@H](C)CC)NC(=O)[C@@H](CCCN)NC2=O)[C@@H](C)CC)CS1	·	·	·	-1%[12.8 µM]	13%[12.8 µM]
CC1=C(C(=O)N2CCOCC2)CC(CC(=O)NCc2cccs2)C(=O)N1Cc1ccc(F)cc1 (stereo not given)	16	·	·	·	·
C/C(=N\NC(=O)c1nnn(-c2nonc2N)c1-c1cccs1)c1ccc(O)cc1	0	5	3	12µM*	12µM*
SMILES	HCMV antiviral	Shiga toxin inh	CHX counter	Pf growth 48h	Pf growth 96h
CCc1cccc(NC(=O)Cn2cccc2)c1	-32	16	15	72%	4.7µM*
CCOC(=O)c1ccccc1NC(=O)CSc1nnc(COc2ccccc2C)n1C	1	-8	2	13µM*	?
Cc1nc(-c2ccc(S(=O)(=O)Oc3ccccc3Cl)s2)cs1	-31	33*	26*	33%	49%
CC(=O)c1cc(-c2ccccc2)n(CC(=O)NC2CCCCCC2)c1C	+	·	·	·	·
c1ccc(C[C@H]2CNCCN2CCc2cccc3ccccc23)cc1	-23	·	·	?	?
Cc1ccc(NC(=O)CSc2nc(-c3cccs3)cc(C(F)(F)F)n2)cc1C	-19	·	·	·	·
COc1ccc(Br)cc1CNCC1CCCO1 (stereo not given)	82	·	-2	3%	-1%
Brc1c(CSc2nc3ccccc3o2)nc2ncccn12	51	58	40*	-25%	?
Cc1ccc(OCCCCn2cnc3ccccc32)cc1	10	88*	40*	30%	-1%
Cc1ccc2nc3c(c(Nc4ccc5c(c4)OCCO5)c2c1)CCC3	-66*	2	10	4.1µM*	?
COc1cc(-c2nc3ncccn3c2Nc2ccc(C)cc2C)ccc1O	98	·	·	·	·
Cc1ccc(-c2csc(NC(=O)c3cccc(C)c3)c2C(=O)O)cc1	-21	·	·	·	·
CCOCC(=O)Nc1nnc(COC)s1	37	16	-1	34%	?
CC(C)=CC(=O)NCCc1ccccc1	107	93*	45*	211%	·
CCOc1ccccc1CNC(=O)c1ccc2c(c1)N(Cc1ccc(C)cc1)CCS2	-20	·	·	·	·
O=C(COC(=O)c1ccc(O)cc1)NC(c1ccccc1)c1ccccc1	-15	·	·	·	·
Cc1cc(C(=O)CSc2nc3ccccc3o2)c(C)n1C1CC1	3	27*	53*	74%	86%
CN(Cc1ccccc1)C(=O)CSc1n[nH]c(N)n1	-14	-14	-2	1%	-3%
CCCCNc1ccc(C(=O)OCCOCCOCCOCCOCCOCCOCCOCCOCCOC)cc1	24	·	·	?	11%
COc1ccc(NC(=O)CSc2nnc(CNC(=O)COc3ccc(Cl)cc3)o2)cc1	-22	4	-3	-8%	79%
Cn1c(/C=N/NC(=O)c2ccccc2Br)nc2ccccc21	-14	19	15*	?	?
COc1ccc(C2=Nn3c(nnc3-c3cc(C)[nH]n3)SC2)cc1	33	12	1	?	?
CCn1c(=O)cc(SCC(=O)NCc2ccc(C)o2)c2ccccc21	-13	-9	-4	·	12µM*
COc1ccc(C(=O)N/C(=C\c2ccco2)C(=O)NCc2cccnc2)cc1	·	32	-1	33%	1.2µM*
CC(CCn1cccn1)NC(=O)c1cc(COc2ccc(F)cc2Cl)on1 (stereo not given)	-29	4	1	44%	10µM*
Cc1ccc(NC(=O)CN(C)C(=O)c2cc(-c3ccco3)nc3ccccc23)cc1	-12	·	·	10µM*	?
COc1cc(NC(=O)COC(=O)c2ccc(C)c(S(=O)(=O)N3CCCCC3)c2)c(C)cc1[N+](=O)[O-]	18	57*	72*	6%	?
COC(=O)c1cc2oc(C)cc2n1Cc1ccc(Br)cc1F	36	·	·	·	·
Cc1onc(-c2ccccc2)c1C(=O)OCCOc1ccccc1F	?	37	34*	?	-27%
Cc1ccc(S(=O)(=O)N2CCN(C(=O)Cc3ccccc3)CC2)cc1C	0	·	·	2%	?
